RBX1-CUL1 inh: inhibitors of human ROC1-CUL1 ubiquitin ligase activity; P62877+Q13616; in vitro K48 di-Ub FRET, acceptor:donor ratio, 45 min; inhibition, % at 10 µM; actives 0.6% (n = 140,000); AID 1347404; in the data active = inhibition above about 25%
Target sequence (P62877 whole entry, looked up): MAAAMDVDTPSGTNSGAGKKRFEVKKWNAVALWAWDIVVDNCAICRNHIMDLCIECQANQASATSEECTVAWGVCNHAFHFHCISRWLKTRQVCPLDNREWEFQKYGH
Target sequence (Q13616 whole entry, looked up): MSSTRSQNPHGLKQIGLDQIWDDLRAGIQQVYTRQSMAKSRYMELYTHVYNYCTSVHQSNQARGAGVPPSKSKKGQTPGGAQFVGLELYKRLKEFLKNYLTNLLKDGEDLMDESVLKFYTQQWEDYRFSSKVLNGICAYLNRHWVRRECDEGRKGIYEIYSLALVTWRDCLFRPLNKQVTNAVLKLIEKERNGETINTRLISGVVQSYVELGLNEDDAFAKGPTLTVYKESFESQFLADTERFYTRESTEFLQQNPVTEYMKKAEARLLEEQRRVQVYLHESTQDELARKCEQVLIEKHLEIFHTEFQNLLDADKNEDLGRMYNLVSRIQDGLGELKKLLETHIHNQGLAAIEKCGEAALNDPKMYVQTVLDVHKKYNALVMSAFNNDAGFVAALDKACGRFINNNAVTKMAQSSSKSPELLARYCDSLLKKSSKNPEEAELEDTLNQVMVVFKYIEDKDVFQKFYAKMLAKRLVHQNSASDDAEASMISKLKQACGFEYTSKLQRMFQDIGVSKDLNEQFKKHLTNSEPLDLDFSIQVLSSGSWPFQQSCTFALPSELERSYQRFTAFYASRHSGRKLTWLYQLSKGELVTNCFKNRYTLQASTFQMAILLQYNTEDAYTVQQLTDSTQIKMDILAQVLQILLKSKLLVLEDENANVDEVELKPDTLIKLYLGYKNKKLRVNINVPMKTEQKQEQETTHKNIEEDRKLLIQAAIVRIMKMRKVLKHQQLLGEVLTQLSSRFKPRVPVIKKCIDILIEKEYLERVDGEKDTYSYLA
* = called active by the depositor. The entries come from a sample that favours hits as a whole.

SMILES	RBX1-CUL1 inh
COc1ccc(Cl)cc1NC(=O)CN1C(=O)CSc2ccc(S(=O)(=O)N3CCCC3)cc21	-9.0
O=C(NN1C(=O)/C(=C/c2ccc(Cl)cc2Cl)SC1=S)c1ccccc1Cl	1.1
Cc1cc(/C=C2/C(=O)NC(=S)N(c3ccc(Br)cc3)C2=O)c(C)n1-c1ccccc1	8.4
O=c1[nH]c(-c2cccc(Cl)c2)nc2ccccc12	-7.4
COc1ccc(/C=N/NC(=O)CSc2nnc(-c3cc(OC)c(OC)c(OC)c3)n2-c2ccccc2)cc1	-2.0
N#Cc1ccccc1CN1C(=O)S/C(=C\c2ccc(-c3ccc(C(=O)O)c(Cl)c3)o2)C1=O	-0.5
COc1cc(C2C(C(=O)c3cc4ccccc4o3)C(=O)C(=O)N2c2nc3c(C)cc(C)cc3s2)ccc1OCc1ccccc1 (configuration not stated)	4.3
CCOC(=O)C1C(=N)Oc2ccc3ccc(O)cc3c2C1c1ccc(F)cc1 (configuration not stated)	-1.0
Cc1ccc(-c2cc(-c3c(-c4ccccc4)c4cc(Cl)ccc4[nH]c3=O)nc3ccccc23)cc1	3.4
O=C(O)C(Cc1ccccc1)NS(=O)(=O)c1cccs1 (configuration not stated)	-1.2
N#Cc1ccccc1S(=O)(=O)N1CCC(Oc2ccc(-n3cnnn3)cc2)CC1	-0.1
COc1cc(NC(=O)CC2C(=O)N(c3ccccc3)C(=O)N2Cc2ccc(F)cc2)cc(OC)c1 (configuration not stated)	0.5
Cc1ccnc(NC(=O)c2cccc(F)c2)n1	7.1
O=S(=O)(NCc1ccc(F)cc1)c1ccc(-c2cnc(C3CC3)o2)cc1	-10.0
CCOc1ccc(N2C(=O)C(C=Nc3cc(N)cc(C(=O)O)c3)C(=O)NC2=S)cc1 (configuration not stated)	90.5*
O=C(CC(=O)c1c[nH]c2ccccc12)c1ccccc1	-3.6
CCOC(=O)c1c(-n2c(C)cc(/C=C3\C(=O)NC(=S)N(c4ccccc4)C3=O)c2C)sc2c1CCCC2	49.1*
Cc1ccc(/C=C/c2onc(C)c2S(=O)(=O)N2CCC(C(=O)N3CCC(N(C)C(C)C)CC3)CC2)cc1	-13.4
Cc1ccc(CSc2nnc3nc4c(nn23)c2ccccc2n4C)cc1	-7.8
COc1ccc(S(=O)(=O)Nc2cc(SCc3ccccc3)c(O)c3ccccc23)cc1	2.1
COc1ccc(NC(=O)CSc2ncc3c(n2)-c2cc(Cl)ccc2N(Cc2ccccc2F)S3(=O)=O)cc1	44.8*
O=C(Nc1ccc(S(=O)(=O)Nc2ccc(Cl)nn2)cc1)c1ccc(COc2cccc(Cl)c2)o1	14.2
Cc1ccc(N2NC(=O)/C(=C/c3ccccc3OCc3ccccc3)C2=O)cc1	7.1
CC12c3ccccc3C(Cc3ccccc3)(C(=O)N1c1ccccc1)C(=O)N2c1ccccc1	14.2
Cc1ccc(C)c(C(C)NC(=O)Cc2ccc(Br)cc2)c1 (configuration not stated)	-2.2
SMILES	RBX1-CUL1 inh
Cc1[nH]n(-c2ccccc2)c(=O)c1C(c1ccc2c(c1)OCO2)c1c(C)[nH]n(-c2ccccc2)c1=O	45.8*
C=CCOc1ccc(/C=C2\SC(=Nc3ccccc3)NC2=O)cc1OCC	-3.2
CCn1c(C)cn2c3c(=O)n(Cc4cc(C)ccc4C)c(=O)n(C)c3nc12	7.2
CCOc1c(I)cc(I)cc1/C=C1/C(=O)N(c2ccc(Cl)c(Cl)c2)N=C1C	-2.4
O=C1NN(c2cccc(Cl)c2)C(=O)/C1=C/c1ccc2c(c1)OCO2	1.3
Cc1cc(C)c2c(C)nn(C(C)c3ccccc3)c2n1 (configuration not stated)	9.3
CC1=NN(c2ccc(C(=O)O)cc2)C(=O)/C1=C/c1cc(C(C)(C)C)c(O)c(C(C)(C)C)c1	12.1
CCOc1ccccc1C(=O)Nc1ccc(Cl)cc1	0.0
O=C1NN(c2ccccc2)C(=O)/C1=C/c1cc(Cl)ccc1OCc1ccc(Cl)cc1	41.0*
COc1ccccc1CCNC(=O)Cn1ncc(N2CCOCC2)cc1=O	12.1
O=C1CC(c2ccccc2)CC2=Nc3ccccc3NC(c3cccc4ccccc34)C12 (configuration not stated)	2.8
O=C(COc1ccccc1)Nc1ccccc1OCc1cc(=O)n2ccccc2n1	1.8
O=C(O)c1ccc(-c2ccc(CC3=NC(=O)N(Cc4ccccc4F)C3=O)o2)cc1Cl	2.6
CCOC(=O)C1=C(C)N=c2s/c(=C\c3cc(I)c(O)c(OC)c3)c(=O)n2C1c1ccc(OC)cc1 (configuration not stated)	46.0*
O=C1c2ccccc2NC1C=NCCO (configuration not stated)	7.7
COc1ccc(C2C3=C(N=c4s/c(=C/c5ccc(C(=O)O)cc5)c(=O)n42)c2ccccc2CC3)cc1OC (configuration not stated)	91.7*
O=C1C=C(N2CCc3ccccc32)c2ccccc2C1=O	76.7*
Oc1cc(-n2cccn2)c(O)c2ccccc12	42.1*
CC(=O)c1ccc(NC(=O)c2sc3nc4ccccc4cc3c2N)cc1	-5.0
CS(=O)(=O)N(CCc1ccccc1)CC(=O)N1CCN(c2ccccc2F)CC1	-6.3
COc1ccc2c(c1O)SC(=O)C2	106.0*
O=C1Nc2c(ccc(Cl)c2Cl)C12OCCO2	0.5
O=C1C(=O)N(c2nnc(SCc3ccccc3F)s2)C(c2ccc(F)cc2)C1C(=O)c1cc2ccccc2o1 (configuration not stated)	3.2
Cn1cnc(S(=O)(=O)N2CCCC(C(=O)NCc3ccccc3Cl)C2)c1 (configuration not stated)	-10.0
COC(=O)C1CCN(CC(O)COc2ccc(CNCCOC(C)C)cc2)CC1 (configuration not stated)	10.5
SMILES	RBX1-CUL1 inh
CCCCOc1cccc(NC(=O)c2ccco2)c1	-4.5
CC(C)C(C(=O)O)N1C(=O)/C(=C/c2ccc(F)cc2)SC1=S (configuration not stated)	15.0
CCOC(=O)c1ccc(NC(=O)c2c(NCc3cccc(OC)c3OC)sc3c2CCC3)cc1	-11.8
O=C(NC(=S)NCCC1=CCCCC1)c1ccccc1Br	-0.3
O=C1NN(c2cccc(Cl)c2)C(=O)/C1=C/c1ccc(Cl)cc1	63.6*
COc1cc(NC(=O)CSc2nc(-c3ccc(C)cc3)nc3c2Cc2ccccc2O3)cc(OC)c1	5.0
O=C(O)c1cc(C(F)(F)F)ccc1Sc1ccccc1	57.9*
CC(=O)Sc1ccc(N2C(=O)CCC2=O)cc1	36.7*
Cc1ccc(CNC(=O)Cn2ccn(-c3cccc(Cl)c3)c(=O)c2=O)cc1	1.4
CC(=O)NC(C)c1ccc(-c2cccc(-c3ccn[nH]3)c2)cc1 (configuration not stated)	-7.3
O=C(COc1cccc(Br)c1)Nc1nccs1	-4.7
O=C(NC1CCCC1)c1ccco1	12.8
NC1=NC2CS(=O)(=O)CC2S1 (configuration not stated)	3.2
COc1ccc(OC)c(NS(=O)(=O)c2cccc3cccnc23)c1	0.8
COc1ccccc1C1C2=C(N=c3s/c(=C\c4ccccc4O)c(=O)n31)c1ccccc1CC2 (configuration not stated)	-6.9
O=C(O)c1sccc1-c1ccsc1	6.8
CCc1ccc(NC(=O)C2CCCN(S(=O)(=O)c3ccc4[nH]c(=O)ccc4c3)C2)cc1 (configuration not stated)	-5.9
CCOc1ccccc1NC(=O)C(C)Oc1ccc(Br)cc1Br (configuration not stated)	0.5
CCOc1ccc(C(c2c(C)[nH]n(-c3ccccc3)c2=O)c2c(C)[nH]n(-c3ccccc3)c2=O)cc1OC	8.3
Cc1c(Cl)cccc1NC(=O)C1CCCC1	0.5
CC(C)CC(NC(=O)c1ccccc1)C(=O)N/N=C\c1ccco1 (configuration not stated)	16.3
COC(=O)c1ccc(C2CC(c3ccc(Cl)cc3)=Nc3nc4ccccc4n32)cc1 (configuration not stated)	5.1
O=C(O)c1cc2c3c(c1)C1C=CCC1C(c1ccccc1Cl)N3CC1CC=CC21 (configuration not stated)	100.7*
CC1=NOC(=O)/C1=C/c1cccn1C	2.5

Screens deposited in PubChem by Pan Lab, Icahn School of Medicine at Mount Sinai.
